From PubChem BioAssay (NCATS)
Records with an inconclusive call do not appear. The source made the active and inactive calls. The call rests on the fitted dose curve; in most records, active means well fitted curve in the direction sought with a large enough effect; inconclusive means small, poorly fitted or top-dose-only effect, or another doubt; inactive means no such curve, though single readings can be large; an effect the other way counts as inactive or inconclusive.

Columns and labels:
[1] = Cellular Toxicity (caspase-3) Mesangial (AID 660); details: mesangial cells, normalized: DMSO 0%, 100 µM tamoxifen 100%; at 91.7 µM (top of the series);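 further: combined caspase 3 and 7 activity read by Caspase-Glo luminescence; cells exposed to compound for 16 h before the caspase read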
Outline: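 AC50 values come from Hill-equation fits of caspase 3/7 activation, measured as Caspase-Glo luminescence in human glomerular mesangial cells exposed to compound for 16 h at 37 °C; 100% set by 100 uM tamoxifen.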

[2] = Cellular Toxicity (caspase-3) SK-N-SH (AID 661);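 further: 0% = DMSO basal and 100% = 10 µM staurosporine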
Outline: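 Apoptosis readout in SK-N-SH neuroblastoma: Caspase-Glo 3/7 luminescence following 16 hr treatment in complete culture medium. Normalization used DMSO and 10 uM staurosporine controls.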

[3] = Cellular Toxicity (caspase-3) H-4-II-E (AID 663); details: H-4-II-E rat hepatoma, scaled: DMSO 0%, 100 µM tamoxifen 100%; at 92.2 µM (top of the series)
Outline: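 H-4-II-E rat hepatoma, 1500 cells/well, 5 hr settle at 37 °C; compound 16 hr, 37 °C, complete medium; Caspase-Glo 3/7, 20 min RT; luminescence. DMSO = 0%, 100 uM tamoxifen = 100%; Hill-equation AC50.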

[4] = Cellular Toxicity (caspase-3) Hek293 (AID 664); details: HEK293 caspase-3 activation, DMSO = 0%, 100 µM tamoxifen = 100%; at 92.2 µM (top of the series);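 further: cells exposed to compound for 16 h at 37 °C before readout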
Outline: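 Apoptosis readout: Caspase-Glo 3/7 signal in human HEK293 cells following 16-hour compound incubation. Responses scaled between DMSO baseline and 100 uM tamoxifen.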

[5] = Cellular Toxicity (caspase-3) N2a (AID 665);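 further: compound exposure lasted 16 h at 37 °C before readout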
Outline: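 Concentration-response qHTS: compound-induced caspase-3/7 luminescence in N2a cells (16 h, 37 °C), relative to DMSO and 10 uM staurosporine controls; AC50 obtained using the standard Hill equation.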

[6] = Cellular Toxicity (caspase-3) Renal Proximal Tubule (AID 667); details: Potency: caspase-3 activation;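 further: cells exposed to compound for 16 hours at 37 °C before detection; 0% = DMSO basal and 100% = 10 µM staurosporine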
Outline: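 Freshly isolated primary rat kidney proximal tubule cells, 1000/well, treated 16 hr at 37 °C, then Caspase-Glo 3/7 luminescence after 1 hr. Normalized to DMSO and 10 uM staurosporine; AC50 from Hill fit.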

[7] = biological target: Cytochrome P450 3A4 (Homo sapiens) (UniProt P08684); test: qHTS Assay for Inhibitors and Substrates of Cytochrome P450 3A4 (AID 884); further: on the % scale 0 is the no-effect control and ±100 the full control effect; nearly all actives have a fitted effect of over 50% in size
Outline: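 Luminescent readout of luciferin produced by CYP3A4 (20 nM) dealkylation of Luciferin-PPXE, 25 uM (its KM). NADPH-driven reaction ran 60 min at RT after 10 min compound preincubation; data scaled to 57 uM ketoconazole as 100% inhibition.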

[8] = Cell Viability - LYMP2-001 (AID 921); further: nearly all actives have a fitted effect of over 70% in size; further: potency means the concentration at half of the fitted maximal effect
Outline: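 Human lymphoblastoid LYMP2-001 cells, 2500 per well, in complete medium, treated 24 h at 37 C. Viability from cellular ATP by CellTiter-Glo luminescence; AC50 from Hill-equation fits of qHTS concentration-response.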

[9] = MultiTox-Fluor Cytotoxicity Assay - LYMP1-001 - Dead Cells (AID 946);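 further: 0% = DMSO and 100% = tetraoctylammonium bromide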
Outline: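 In this qHTS, 15 uM tetraoctylammonium bromide defined 100% and DMSO defined basal activity. Lymphoblastoid cells (LYMP1-001, 2500 per well) received compound for 16 hr at 37 C before a fluorogenic dead-cell substrate readout at 485/520 nm.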

[10] = MultiTox-Fluor Cytotoxicity Assay - LYMP1-001 - Live Cells (AID 947);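 further: 0% = DMSO only and full inhibition = tetraoctylammonium bromide control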
[11] = Cell Viability - LYMP1-002 - Assay at 16 hr (AID 948);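 further: 0% = DMSO alone and full effect = 92 µM tetraoctylammonium bromide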
Outline: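 LYMP1-002 human lymphoblastoid cells, 2500/well, were treated with compounds for 16 hr at 37 C in complete medium. Viability was read as intracellular ATP by CellTiter-Glo luminescence, and AC50 was derived from a Hill fit to concentration-response data.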

[12] = MultiTox-Fluor Cytotoxicity Assay - LYMP1-002 - Live Cells (AID 955); further: on the % scale 0 is the no-effect control and ±100 the full control effect
Outline: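 In this qHTS viability format, lymphoblastoid cells (LYMP1-002, human) received compound for 16 hr at 37 C. Fluorogenic GF-AFC cleavage by viable cells was detected at 405/510 nm after 1 h at room temperature.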

[13] = MultiTox-Fluor Cytotoxicity Assay - LYMP1-002 - Dead Cells (AID 960);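 further: 0% = DMSO and 100% = tetraoctylammonium bromide; nearly all actives have a fitted effect of over 60% in size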
Outline: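 Concentration-dependent increases in membrane-leaked protease activity are quantified in LYMP1-002 cells after 16 hr treatment; values are normalized against DMSO and tetraoctylammonium bromide (15 uM) controls and AC50 derived by Hill modeling.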

[14] = MultiTox-Fluor Cytotoxicity Assay - LYMP1-003 - Dead Cells (AID 961);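 further: 0% = DMSO and 100% = tetraoctylammonium bromide; nearly all actives have a fitted effect of over 70% in size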
Outline: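 Acute toxicity is scored as increased dead-cell protease activity in human lymphoblastoid LYMP1-003 cells after 16 h compound exposure in complete culture medium. Activity is normalized to DMSO basal and 15 uM tetraoctylammonium bromide as full response.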

[15] = Cell Viability - LYMP1-003 - Assay at 24 hr (AID 963);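 further: plate controls were DMSO only for no effect and tetraoctylammonium bromide positive control for full effect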
Outline: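 The lymphoblastoid line was treated with titrated compounds for 24 hours, and viable cell number estimated from luciferase-based ATP luminescence.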

[16] = Cell Viability - LYMP2-003 (AID 965);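 further: cells exposed to compounds for 24 h before reading; nearly all actives have a fitted effect of over 50% in size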; further: potency means the concentration at half of the fitted maximal effect
Outline: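 Human lymphoblastoid LYMP2-003 cells, 2500/well, exposed to compounds for 24 h at 37 C in complete medium. Viability read as intracellular ATP by CellTiter-Glo luminescence; AC50 from Hill-equation fits of qHTS concentration-response data.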

[17] = MultiTox-Fluor Cytotoxicity Assay - LYMP1-003 - Live Cells (AID 962);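 further: 0% = DMSO only and full loss = 92 µM tetraoctylammonium bromide; cytotoxic hits lower the live-cell protease signal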
Outline: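 Human lymphoblastoid line LYMP1-003 in complete culture medium, treated 16 hr with titrated compounds. Viable cells quantified via cell-permeant GF-AFC substrate fluorescence; AC50 derived by Hill fitting.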

[18] = Cell Viability - LYMP1-003 - Assay at 40 hr (AID 964); further: on the % scale 0 is the no-effect control and ±100 the full control effect; nearly all actives have a fitted effect of over 60% in size
Outline: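 Acute toxicity is scored as a concentration-dependent loss of intracellular ATP in LYMP1-003 cells (2500/well, complete medium) after 40 hr at 37 C, measured by CellTiter-Glo luminescence; AC50 values derive from standard Hill modelling.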

[19] = Cellular Toxicity (caspase-3) NIH 3T3 (AID 666);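 further: caspase signal read after 16 h compound exposure; 0% = DMSO basal and 100% = 100 µM tamoxifen stimulation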
Outline: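 Activity: caspase-3/7 induction, NIH 3T3 cells, 16 hr treatment at 37°C, luminescent Caspase-Glo detection; AC50 via Hill equation.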

Sequence of Cytochrome P450 3A4 (Homo sapiens) (P08684 whole entry, looked up): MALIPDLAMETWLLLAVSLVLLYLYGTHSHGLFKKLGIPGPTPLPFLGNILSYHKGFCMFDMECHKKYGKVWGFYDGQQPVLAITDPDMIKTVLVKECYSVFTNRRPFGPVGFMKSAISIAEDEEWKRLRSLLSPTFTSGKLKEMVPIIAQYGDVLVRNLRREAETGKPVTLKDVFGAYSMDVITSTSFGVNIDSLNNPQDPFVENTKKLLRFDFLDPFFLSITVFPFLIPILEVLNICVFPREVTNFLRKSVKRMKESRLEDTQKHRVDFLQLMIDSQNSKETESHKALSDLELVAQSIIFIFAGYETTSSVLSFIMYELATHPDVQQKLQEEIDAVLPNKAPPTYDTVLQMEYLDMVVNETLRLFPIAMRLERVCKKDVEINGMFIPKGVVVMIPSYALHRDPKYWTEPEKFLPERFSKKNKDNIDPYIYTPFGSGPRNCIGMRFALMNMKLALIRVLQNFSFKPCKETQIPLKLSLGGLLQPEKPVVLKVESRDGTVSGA

COc1ccc(N)c(C)c1
inactive: caspase-3 activation [1] 2.2% | outcome [2] | caspase-3 activation [3] 0.764% | caspase-3 activation [4] -0.876% | outcome [5] | Potency [6] | Potency [7] | Potency [8] | outcome [9] | outcome [10] | outcome [11] | outcome [12] | outcome [13] | Potency [14] | Potency [15] | Potency [16]

CC(C)(C)OC=O
inactive: caspase-3 activation [1] 1.35% | outcome [2] | caspase-3 activation [3] 0.183% | caspase-3 activation [4] -1.63% | outcome [5] | Potency [6] | Potency [7] | outcome [9] | outcome [10] | outcome [11] | Potency [14] | Potency [17] | Potency [15] | Potency [18] | Potency [16]

CC(=O)OC(C)C
inactive: caspase-3 activation [1] 0.284% | outcome [2] | caspase-3 activation [4] 0.887% | outcome [5] | outcome [19] | Potency [6] | Potency [7] | Potency [8] | outcome [9] | outcome [10] | outcome [11] | outcome [12] | outcome [13] | Potency [14] | Potency [15] | Potency [18] | Potency [16]

CCCC(C)CO (centres undefined)
inactive: caspase-3 activation [1] 0.885% | outcome [2] | caspase-3 activation [4] 1.12% | outcome [5] | outcome [19] | Potency [6] | Potency [7] | Potency [8] | outcome [9] | outcome [10] | outcome [11] | outcome [12] | Potency [14] | Potency [17] | Potency [15] | Potency [18] | Potency [16]

Cc1c(N)cccc1N
inactive: caspase-3 activation [1] -0.29% | outcome [2] | caspase-3 activation [3] 0.28% | caspase-3 activation [4] 0.0499% | outcome [5] | Potency [6] | Potency [8] | outcome [9] | outcome [10] | outcome [12] | outcome [13] | Potency [14] | Potency [17] | Potency [15] | Potency [18] | Potency [16]

O=C(Cl)c1c(Cl)cccc1Cl
inactive: caspase-3 activation [1] -0.17% | outcome [2] | caspase-3 activation [4] 0.529% | outcome [5] | outcome [19] | Potency [6] | Potency [7] | Potency [8] | outcome [9] | outcome [10] | outcome [11] | outcome [12] | Potency [14] | Potency [17] | Potency [15] | Potency [18] | Potency [16]

OC1CCCC1
inactive: caspase-3 activation [1] -0.56% | outcome [2] | caspase-3 activation [4] -1.06% | outcome [5] | Potency [6] | Potency [7] | Potency [8] | outcome [9] | outcome [10] | outcome [11] | outcome [12] | Potency [14] | Potency [17] | Potency [15] | Potency [18] | Potency [16]

c1ccc2c(c1)Oc1ccccc1S2
inactive: caspase-3 activation [1] -0.346% | outcome [2] | caspase-3 activation [4] -0.379% | outcome [5] | outcome [19] | Potency [6] | Potency [7] | Potency [8] | outcome [9] | outcome [10] | outcome [11] | outcome [12] | outcome [13] | Potency [14] | Potency [17] | Potency [15] | Potency [18] | Potency [16]

Cc1cccc(C(=O)O)c1[N+](=O)[O-]
inactive: caspase-3 activation [1] 0.577% | outcome [2] | caspase-3 activation [4] 3.47% | outcome [5] | outcome [19] | Potency [6] | Potency [7] | Potency [8] | outcome [9] | outcome [10] | outcome [11] | outcome [12] | outcome [13] | Potency [14] | Potency [17] | Potency [15] | Potency [18] | Potency [16]

CCCCC/C=C/C=C/C=O
inactive: caspase-3 activation [1] 0.621% | outcome [2] | outcome [5] | outcome [19] | Potency [6] | Potency [7] | outcome [9] | outcome [10] | outcome [11] | Potency [14] | Potency [17] | Potency [15] | Potency [18]
active: caspase-3 activation [4] 163% | Potency [8] 50.1 µM

O=Nc1ccc(NO)cc1
active: Potency [16] 50.1 µM
inactive: caspase-3 activation [1] 0.317% | outcome [2] | caspase-3 activation [4] 11.4% | outcome [5] | outcome [19] | Potency [6] | Potency [7] | outcome [9] | outcome [11] | outcome [12] | outcome [13] | Potency [14] | Potency [15] | Potency [18]

O=[N+]([O-])c1ccccc1CCO
inactive: caspase-3 activation [1] -1.29% | outcome [2] | caspase-3 activation [4] -0.925% | outcome [5] | outcome [19] | Potency [6] | Potency [7] | Potency [8] | outcome [9] | outcome [10] | outcome [12] | outcome [13] | Potency [14] | Potency [17] | Potency [15] | Potency [18] | Potency [16]

CC(C)=CCC/C(C)=C/C=O
inactive: caspase-3 activation [1] 0.108% | outcome [2] | caspase-3 activation [4] -2.02% | outcome [5] | outcome [19] | Potency [6] | Potency [7] | Potency [8] | outcome [9] | outcome [10] | outcome [11] | outcome [13] | Potency [14] | Potency [17] | Potency [15] | Potency [16]

O=C(O)c1c(Cl)cccc1Cl
inactive: caspase-3 activation [1] 0.0651% | outcome [2] | caspase-3 activation [4] 0.49% | outcome [5] | outcome [19] | Potency [6] | Potency [7] | Potency [8] | outcome [9] | outcome [10] | outcome [11] | outcome [12] | outcome [13] | Potency [14] | Potency [17] | Potency [15] | Potency [18] | Potency [16]

CCOC(=O)C(C)C(C)=O (centres undefined)
inactive: caspase-3 activation [1] 1.11% | outcome [2] | caspase-3 activation [4] -0.825% | outcome [5] | outcome [19] | Potency [6] | Potency [7] | Potency [8] | outcome [9] | outcome [10] | outcome [11] | outcome [12] | outcome [13] | Potency [14] | Potency [17] | Potency [15] | Potency [18] | Potency [16]
